The target of the assay is Thyrotropin receptor (Homo sapiens) (UniProt P16473). Put plainly: Secondary Concentration-Response Assay for Agonists of the Thyroid Stimulating Hormone Receptor: HTRF Activity Detection.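 For activation: HEK 293 cells stably expressing human TSHR with RO 20-1724 phosphodiesterase inhibitor.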 The method, boiled down:
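Orthogonal confirmation in a separate TSHR-transfected HEK 293 line: cells in medium with 10 % FCS and 100 uM RO 20-1724 got compound for 30 min at room temperature. cAMP was measured by HTRF (d2-cAMP/anti-cAMP antibody), 615/660 nm emission.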
On the technique in general: TR-FRET usually uses a lanthanide donor and a delayed reading to cut background.

The values that follow come from PubChem BioAssay AID933 (National Center for Advancing Translational Sciences (NCATS), 2007).

Results filed as inconclusive are left out. Where a call stands in place of a potency, no number is given. Values without a mark were called inactive. The source made the active and inactive calls. Calls come from the whole dose curve; as a rule, active = well fitted activation curve with a large enough effect in the signal ratio, with a control signal flat; inconclusive = small, poorly fitted or top-dose-only effect, or a change in a side signal; inactive = flat fitted curve, though single readings scatter; the % refers to the signal ratio.
Potency is the fitted concentration of half-maximal effect.

Sequence of Thyrotropin receptor (Homo sapiens) (P16473 whole entry, looked up): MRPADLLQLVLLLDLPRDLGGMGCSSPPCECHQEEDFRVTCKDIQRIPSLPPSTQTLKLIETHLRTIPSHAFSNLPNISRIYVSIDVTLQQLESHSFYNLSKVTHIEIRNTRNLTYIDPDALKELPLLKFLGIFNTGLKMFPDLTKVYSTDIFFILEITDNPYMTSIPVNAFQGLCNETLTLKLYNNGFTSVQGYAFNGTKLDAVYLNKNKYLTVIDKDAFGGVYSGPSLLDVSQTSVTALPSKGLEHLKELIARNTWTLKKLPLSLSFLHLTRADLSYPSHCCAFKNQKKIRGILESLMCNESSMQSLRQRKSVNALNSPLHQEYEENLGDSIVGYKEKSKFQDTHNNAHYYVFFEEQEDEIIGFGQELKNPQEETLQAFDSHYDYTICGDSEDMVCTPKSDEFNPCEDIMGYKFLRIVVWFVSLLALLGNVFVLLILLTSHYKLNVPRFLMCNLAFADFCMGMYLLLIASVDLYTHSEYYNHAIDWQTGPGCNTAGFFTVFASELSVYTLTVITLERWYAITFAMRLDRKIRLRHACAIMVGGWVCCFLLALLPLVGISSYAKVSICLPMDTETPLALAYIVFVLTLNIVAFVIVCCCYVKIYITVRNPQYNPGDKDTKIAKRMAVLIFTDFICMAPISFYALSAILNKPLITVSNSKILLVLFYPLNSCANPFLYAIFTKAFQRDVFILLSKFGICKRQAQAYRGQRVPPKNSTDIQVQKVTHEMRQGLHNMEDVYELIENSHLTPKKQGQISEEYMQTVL

With `COc1ccc(C2Nc3ccccc3C(=O)N2Cc2ccccc2)cc1CSc1ccccn1` (stereo unspecified), the Potency result was “inactive”. On to `COc1ccc(CN(Cc2ccccc2)C(=O)c2ccccc2)cc1COc1ccc(NC(C)=O)cc1`, for which the Potency is 8.91 µM (active). The same measure, in the same setting: the value for `O=C1c2ccccc2NC(c2ccccc2O)N1Cc1ccccc1` (stereo unspecified) was “inactive”. In the case of `CSc1nc(NC(C)(C)C)nc(Oc2ccc(=O)[nH]n2)n1`, the activation is -0.106% [at 0.00035 µM].

For the molecule `COc1ccc(-c2nc3cccc(OC)c3c(=O)n2Cc2ccccc2)cc1COc1ccc(NC(C)=O)cc1`, the Potency result was “inactive”. As to `CC(C)Oc1ccccc1C1Nc2ccccc2C(=O)N1c1ccc2c(c1)OCCO2` (stereo unspecified), the Potency entry is “inactive”. With `COC(=O)C1=C(C)NC(C)=C(C(=O)OC)C1c1ccc(OC(=O)c2ccco2)cc1`, the activation is 0.436% [at 0.00035 µM]. Take `COc1cc(C2Nc3ccccc3C(=O)N2Cc2ccco2)ccc1O` (stereo unspecified): the Potency entry is “inactive”. As to `COc1ccc(C2NC(=O)c3ccccc3N2)cc1COc1ccc(NC(C)=O)cc1` (stereo unspecified), the Potency result is “inactive”.

As for `COc1ccc(N2C(=O)c3ccccc3NC2c2ccc(OC)c(CSc3ccccn3)c2)cc1` (stereo unspecified), the Potency result was “inactive”. In the case of `COc1ccc(C2Cc3ccccc3C(=O)N2Cc2ccccc2)cc1COc1ccc(NC(C)=O)cc1` (stereo unspecified), the Potency was 10 µM (active). Same read-out and setting: the value for `COc1ccc(C2Nc3ccccc3C(=O)N2Cc2cccc(-c3ccccc3)c2)cc1COc1ccc(NC(C)=O)cc1` (stereo unspecified) was 2.24 µM (active). The same measure, in the same setting: to `COc1ccc(CN(Cc2ccccc2)C(=O)c2ccno2)cc1COc1ccc(NC(C)=O)cc1` belongs “inactive”; to `COc1ccc(C2Nc3ccccc3C(=O)N2c2ccc(C)cc2)cc1Cn1nc(C)c([N+](=O)[O-])c1C` (stereo unspecified), “inactive”; to `CCOc1cc(C2Nc3ccccc3C(=O)N2c2ccccc2)ccc1O` (stereo unspecified), “inactive”. For `CC(c1ccco1)N(C(=O)c1ccc(Cl)s1)c1ccccn1` (stereo unspecified), the activation is 0.422% [at 0.00035 µM]. For `COc1ccc(N2C(=O)c3ccccc3NC23C(=O)N(C)c2ccccc23)cc1` (stereo unspecified), the Potency result was “inactive”. Take `COc1cc(OC)cc(C(=O)N2c3ccc(F)cc3CCC2C)c1` (stereo unspecified): the activation was -0.327% [at 0.00035 µM].

Consider `COCCNC(=O)C(c1ccccc1)N(Cc1cccs1)C(=O)Cn1nnc2ccccc21` (stereo unspecified), for which the activation is -0.712% [at 0.00035 µM]. For the molecule `NC(=O)c1nsc(C(=O)N(CC(=O)NCc2ccc3c(c2)OCO3)C2CCCC2)c1N`, the Potency result was “inactive”. On the same count and under the same terms, the value for `COc1ccc(C2Nc3ccc(Cl)cc3C(=O)N2Cc2ccccc2)cc1COc1ccc(NC(C)=O)cc1` (stereo unspecified) was 14.1 µM (active). Still for that read-out and setting: the value for `COc1ccc(N2C(=O)c3ccccc3NC2c2ccc(OC)c(COc3ccccc3F)c2)cc1` (stereo unspecified) was “inactive”; that for `O=c1c2c(-c3ccccc3)csc2ncn1/N=C/c1cn(-c2ccccc2)nc1-c1cccs1` was “inactive”; that for `CCCN1C(=O)c2ccccc2NC1c1ccc(OC)c(COc2cccc(C)c2C)c1` (stereo unspecified) was “inactive”. Same read-out and setting: the value for `COc1cc(C2Nc3ccccc3C(=O)N2c2ccccc2)ccc1O` (stereo unspecified) was “inactive”; that for `COc1ccc(C2Nc3ccccc3C(=O)N2C2CCCC2)cc1COc1ccc(NC(C)=O)cc1` (stereo unspecified) was “inactive”. `COc1cccc(-c2nc(SC)nc3sc(C(=O)NC(C)(C)C)c(N)c23)c1`: the Potency entry was “inactive”. Still for that read-out and setting: the value for `COc1ccc(C2Nc3ccccc3C(=O)N2Cc2ccccc2)cc1Cn1nnc2ccccc21` (stereo unspecified) was “inactive”; that for `O=C1c2ccccc2NC(c2ccc(OCc3ccccc3)c(OCc3ccccc3)c2)N1Cc1ccco1` (stereo unspecified) was “inactive”. As to `COc1ccc(C2Nc3cccc(O)c3C(=O)N2Cc2ccccc2)cc1COc1ccc(NC(C)=O)cc1` (stereo unspecified), the Potency was 7.94 µM (active). In the case of `COc1ccc(N(C)S(=O)(=O)c2cccc(C(=O)NC3=NCCS3)c2)cc1`, the activation was 1.29% [at 0.00035 µM]. Regarding `COc1ccc(C2Nc3ccccc3C(=O)N2Cc2ccccc2)cc1COc1ccc(C#N)cc1` (stereo unspecified), the Potency result was “inactive”. In the case of `Cc1ccccc1NC(=O)CSc1nnc(-c2ccoc2C)n1CCc1ccccc1`, the activation is -0.0378% [at 0.00035 µM].

As for `CCOC(=O)COc1c(OC)cc(Cl)cc1C1Nc2ccccc2C(=O)N1c1cccc(C)c1` (stereo unspecified), the Potency entry is “inactive”.

`COC(=O)C1=C(C)OC(N)=C(C#N)C1C1CCCCC1` (stereo unspecified): the activation was -0.764% [at 0.00035 µM]. Same read-out and setting: to `CCOC(=O)N1CCC(NC(=O)c2ccc(CNS(=O)(=O)c3ccc(F)cc3)cc2)CC1` belongs 0.984% [at 0.00035 µM].
